# High-throughput results (PubChem)
# ERG Ets-DNA blk: inhibitors of human ERG Ets domain-DNA interaction | fluorescence polarization, His-ERG Ets domain / labelled DNA | AID 624246 | Potency, µM (doses to about 76.9 µM), for inactives: at the highest dose FP activity, negative = inhibition, most hits filed as inhibitors | P11308 | 0.028% of 370,000 active; active = well fitted inhibition curve with a large enough effect in the polarisation, with a control signal flat; inconclusive = small, poorly fitted or top-dose-only effect, or effect the other way, or a change in a side signal; inactive = no such curve, though single readings can be large or run the other way; the % refers to the polarisation;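 also: polarization taken with two DNA probes labelled with fluorescein and Texas red; potency is read from the fitted curve at half-maximal effect; % of control where 0% means no effect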
# Target sequence (P11308 whole entry, looked up, the tested form may be a part): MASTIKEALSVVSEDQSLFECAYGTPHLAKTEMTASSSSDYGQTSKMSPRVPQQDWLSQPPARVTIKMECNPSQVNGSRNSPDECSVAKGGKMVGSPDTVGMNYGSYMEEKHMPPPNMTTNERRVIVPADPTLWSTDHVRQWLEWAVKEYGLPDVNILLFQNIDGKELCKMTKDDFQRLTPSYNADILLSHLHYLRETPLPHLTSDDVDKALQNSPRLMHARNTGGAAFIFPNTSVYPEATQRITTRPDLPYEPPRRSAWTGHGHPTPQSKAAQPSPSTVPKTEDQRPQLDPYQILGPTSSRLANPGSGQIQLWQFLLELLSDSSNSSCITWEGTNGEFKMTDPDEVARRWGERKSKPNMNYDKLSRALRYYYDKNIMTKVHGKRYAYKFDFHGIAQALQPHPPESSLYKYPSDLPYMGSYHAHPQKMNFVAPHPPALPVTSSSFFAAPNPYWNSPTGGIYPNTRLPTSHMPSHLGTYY
#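 His-tagged ERG Ets domain (1 uM in the protein solution; 300mM KCl, 50mM Tris-HCl, 1mM EDTA, 1mM DTT, pH 7.5) received compound, then a probe mix of 5 nM fluorescein-DNA and 100nM Texas-615-DNA. Fluorescence polarization was read for both dyes.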
# D1 agonist: activates the human D1 dopamine receptor. P21728. HEK293 T-REx D1 cells, calcium flux, agonist mode. activation, % at 2 µM. 1% of 360,000 active. AID 504660; in the data active = activation above about 30%; also: 0% is about no effect
#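 Inducible HEK293 T-REx D1 cells, force-coupled to calcium signalling, were plated at 4000 cells/well with tetracycline and held overnight at 30 C. After no-wash calcium dye loading, compound-evoked calcium rise over 180 s flagged agonists.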
# DRD3 agonist: D3 dopamine receptor (human) agonism | D3R DiscoveRx beta-arrestin cells, luminescence, 90 min | AID 652048 | 0.58% of 410,000 active | max activation, %; in the data active = max activation above about 30%; also: 0% is about no effect
#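 Agonist-mode cell screen: cells plated at 1500/well and incubated overnight at 37 °C, then exposed to library compounds for 90 min at 37 °C. Detection reagent was added for 30–60 min at room temperature, and luminescence was read.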
# D3 antag: blocks the human D3 dopamine receptor. P35462. D3R cells, DiscoveRx beta-arrestin luminescence, antagonist mode; active compounds read low. max response, negative = inhibition, %. 2.5% of 360,000 active; in the data active = max response below about -50%; inconclusive = no clear call, values can overlap the other calls; also: % is scaled to controls: 0 for no effect and ±100 for the full control effect
#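 Cells plated overnight at 1500 cells/well, then exposed to library compounds with dopamine controls for 90 minutes at 37 degrees C. DiscoveRx reagent added for 30–60 minutes at room temperature; luminescence read, quantitative HTS format.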
# D1 PAM: potentiators of human D1 dopamine receptor; P21728; HEK293 TREx D1 cells, calcium flux, dopamine EC20 potentiation; potentiation, % at 10 µM; 0.036% of 360,000 active; AID 504651; in the data active = potentiation above about 30%; also: 0% is about no effect
# D1 antag: human D1 dopamine receptor antagonism | P21728 | HEK293 TREx D1 cells, calcium flux, dopamine EC80; active compounds read low | activity change, negative = inhibition, % at 10 µM | 3.2% of 360,000 active | AID 504652; in the data active = activity change below about -30%; also: % is scaled to controls: 0 for no effect and ±100 for the full control effect
#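 Using tetracycline-induced force-coupled D1 Hek293 cells and a calcium dye, signals were followed for 180 s after compound, then for 180 s after EC80 dopamine, to detect inhibitors.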
# Active calls of the source: *; ? = inconclusive; · = no result given; + = active, no number. This is a sample that favours compounds with a hit; in the whole collection about 6.1% have one here.
SMILES,ERG Ets-DNA blk,D1 agonist,DRD3 agonist,D3 antag,D1 PAM,D1 antag
CN(C)CCCNc1cc(C(C)(C)C)nc2c(-c3ccccc3)cnn12,2%,58*,-15,0,-2,-12
Cc1ccc(C(=O)N2CCN(Cc3ccc4c(c3)OCO4)CC2)c(Cl)c1,9%,0,-24,-86*,-7,6
COc1ccc(S(=O)(=O)Nc2ccc3c(c2)CCC3)cc1,9%,5,2,7,-4,-7
CCOc1ccc(CCNC(=O)c2[nH]c3cc(OC)ccc3c2Sc2ccccc2)cc1OCC,2%,3,2,·,4,-2
CCN(CC)S(=O)(=O)c1cc(OC)c(C)cc1C,-4%,1,10,7,8,-7
COCc1ccc(C(=O)N2CCCC(C(=O)c3cccc(C(F)(F)F)c3)C2)o1 (stereo not given),-5%,1,2,6,2,3
CCCN(CC(=O)Nc1ccccc1OC)C(=O)c1ccc2ncsc2c1,-8%,2,1,-20,-1,4
CN(Cc1ccccc1)CC(O)COc1ccc(CNCCOc2cccnc2)cc1 (stereo not given),-3%,4,61*,-10,3,-10
COc1ccc2c(c1)c(CC(=O)Nc1nnc(C3CC3)s1)c(C)n2C(=O)c1ccc(Cl)cc1,14%,2,54*,79,-5,13
CC(C)(C)OC(=O)N1CCC(C(=O)N[C@@H](Cc2ccccc2)C(=O)O)CC1,1%,1,-16,22,0,-1
CSc1nnc(N2C(=O)C(O)=C(C(=O)c3ccco3)C2c2ccccc2)s1 (stereo not given),17%,100*,2,4,3,19
CC1CN(C(=O)COC(=O)/C=C/c2cccc([N+](=O)[O-])c2)CC(C)O1 (stereo not given),-8%,·,2,36,·,·
COc1ccc(Cn2cc(S(=O)(=O)c3ccc(Cl)cc3)c(=O)c3cc4c(cc32)OCO4)cc1,1%,0,5,·,0,-42*
Cc1ccc(CN=c2c([N+](=O)[O-])nn(-c3ccc(Cl)cc3)n2O)cc1,-3%,0,1,-5,-1,-25
COc1cccc(/C=N/NC(=O)C(=O)N/N=C/c2cccc(OC)c2OC)c1OC,-7%,0,2,-17,-3,1
CCCCCCCOC(=O)c1ccc(OC(=O)c2cccnc2)cc1,·,8,-17,-21,0,-5
COc1cc(NC(=O)c2ccc(-c3nc(CSc4ccccc4)c(C)o3)cc2)cc(OC)c1,5%,11,3,·,-2,14
O=C(CSc1nnc(C2CC2)n1-c1ccccc1)NCCc1ccccc1,3%,5,-3,-60*,-4,-7
COC1CCCN(C(=O)c2ccc(OC3CCN(CCc4ccccc4)CC3)cc2)C1 (stereo not given),4%,4,-10,-55*,-4,-1
Fc1ccc2[nH]c3c(c2c1)CN(C(=S)NCc1ccccc1)CC3,13%,6,-5,-7,-4,-38*
CC1(C)Cc2c(ccc3ccccc23)/C(=C/C#N)N1,·,1,-13,+,-6,4
Cn1cnc([N+](=O)[O-])c1NC(C)(C)C,6%,1,-1,7,-4,-22
CC(C)C(=O)Nc1cccc(-c2csc(-c3ccccc3)n2)c1,-1%,1,2,5,-16,22
Cc1[nH]nc2c1C(c1ccoc1)C(C#N)=C(N)O2 (stereo not given),2%,2,-3,24,-2,-8
CCCCn1c(-c2cccnc2)nc2cc3[nH]c(=O)c(C(C)C)nc3cc21,3%,1,0,56,-1,0
SMILES,ERG Ets-DNA blk,D1 agonist,DRD3 agonist,D3 antag,D1 PAM,D1 antag
CC(=O)c1cccc(CN2CCCC(C(=O)c3ccc4c(c3)OCO4)C2)c1 (stereo not given),9%,7,-10,-23,-3,-13
O=C(Nc1cccs1)Nc1ccc(F)cc1F,1%,0,1,21,0,-7
COc1ccc(C(=O)Oc2c(OC)cc(C(=S)N3CCOCC3)cc2OC)cc1OC,12%,1,0,30,-12,-5
COc1ccccc1Oc1ccc2c(c1)C(=O)N(c1cccc3ncccc13)C2=O,7%,15,1,3,-6,-35*
CCN(Cc1cnn(C)c1)C(=O)c1ccc(OC2CCN(S(=O)(=O)N(C)C)CC2)cc1,0%,9,3,1,-5,-42*
CC1CCCCN1C(=O)CSc1nnc(Cc2ccccc2)n1C (stereo not given),5%,1,5,17,-3,22
Cc1c(C)c2c(c(C)c1OC(=O)CCC(=O)OCCO)CC[C@@](C)(CCC[C@H](C)CCC[C@H](C)CCCC(C)C)O2,·,·,-18,·,·,·
CCCNC(=O)C1CC(=O)N(c2ccc(OCc3ccc(F)cc3)cc2)C1 (stereo not given),-13%,12,9,3,-8,-36*
S=C(NCCN(C1CCCCC1)C1CCCC1)Nc1cccc(Cl)c1,-5%,31*,-38,-102*,-4,11
CC1=NN(C(N)=S)C(=O)C1N=Nc1ccccc1C (stereo not given),1%,-1,7,-89*,-2,-2
COc1ccc(/C=C/C(=O)NC(=S)NNC(=O)Cc2cccs2)cc1OC,-7%,1,1,-72*,8,1
COc1cc(NC(=O)C2CCC(CNc3c(N4CCC(C)CC4)c(=O)c3=O)CC2)cc(OC)c1 (stereo not given),13%,1,-2,13,·,-4
CCCc1nc2ccc(C)cn2c1Cc1ccccc1C(F)(F)F,·,·,-6,-6,·,·
Cc1ccc(CSCCNC(=O)c2cccc([N+](=O)[O-])c2)cc1,-11%,19,-9,0,-7,-43*
O=C(COC(=O)c1cccc(S(=O)(=O)N2CCc3ccccc32)c1)Nc1ncc(C(F)(F)F)cc1Cl,-6%,3,-2,-57*,-2,6
CCOc1ccc2nc(NS(=O)(=O)c3ccc(NC(C)=O)cc3)sc2c1,-4%,3,2,-57*,-2,-9
COc1ccccc1NC(=O)Cc1c(C(=O)O)[nH]c2ccc(Cl)cc12,-1%,31*,7,·,0,-22
O=Cc1c(NCc2ccccc2Cl)c2ccccc2[nH]c1=O,0%,3,-8,6,-1,-33*
O=C(c1cc([N+](=O)[O-])ccc1Cl)N1c2ccccc2Sc2ccccc21,-8%,3,16,12,-7,-37*
CC(C)CCn1c(-c2nonc2N)nc2ccccc21,-7%,2,1,-51*,-5,-33*
